# Reference: PubChem BioAssay (NCI)
# Compounds without any hit were thinned out: in the full panel of roughly 83,000, 20% have a hit.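 Each cell line was grown in a 96-well plate and treated with one concentration of compound for 48 hours. Values below 10 were considered active.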 A number with no mark means an inactive call. Activity calls are given as the source filed them.
# Experiments:
# Assay in all cases: NCI-60 one-dose screen, 48 h (100 = growth as untreated, 0 = no growth, -100 = all killed)
# DU-145 prostate = conditions: 10 µM
# K-562 leukemia = conditions: 10 µM
# MALME-3M melanoma = conditions: 10 µM
# RXF 393 renal = conditions: 10 µM
# SF-295 CNS = conditions: 10 µM
# SF-539 CNS = conditions: 10 µM
# UACC-257 melanoma = conditions: 10 µM
# M14 melanoma = conditions: 10 µM
# HCT-15 colon = conditions: 10 µM
# HT29 colon = conditions: 10 µM
# SNB-75 CNS = conditions: 10 µM
# U251 CNS = conditions: 10 µM
# SK-MEL-5 melanoma = conditions: 10 µM
# UACC-62 melanoma = conditions: 10 µM unless noted
# SK-MEL-28 melanoma = conditions: 10 µM
# MDA-MB-231 breast = conditions: 10 µM
# SF-268 CNS = conditions: 10 µM
# SNB-19 CNS = conditions: 10 µM
# PC-3 prostate = conditions: 10 µM
# LOX IMVI melanoma = conditions: 10 µM
Compound,growth (DU-145 prostate),growth (K-562 leukemia),growth (MALME-3M melanoma),growth (RXF 393 renal),growth (SF-295 CNS),growth (SF-539 CNS),growth (UACC-257 melanoma),growth (M14 melanoma),growth (HCT-15 colon),growth (HT29 colon),growth (SNB-75 CNS),growth (U251 CNS),growth (SK-MEL-5 melanoma),growth (UACC-62 melanoma),growth (SK-MEL-28 melanoma),growth (MDA-MB-231 breast),growth (SF-268 CNS),growth (SNB-19 CNS) [%],growth (PC-3 prostate),growth (LOX IMVI melanoma)
CNC(=S)NC(C)(C)C,108%,103%,97.1%,112%,104%,99.9%,92.7%,98.8%,106%,101%,146%,97%,93.6%,94%,108%,,,,,
CC(=O)NC(N)=S,107%,121%,,105%,101%,107%,101%,127%,109%,97.7%,,105%,107%,109%,,115%,110%,101,92.6%,102%
O=C(c1ccc(O)cc1)c1ccc(O)cc1,110%,102%,,113%,102%,100%,96.2%,98.7%,99.6%,106%,,94.1%,99.3%,110%,110%,125%,102%,111,103%,97.4%
CN(C)CCN(C)CC(C)(C)C(=O)/C=C/c1ccc(Cl)cc1,6.16% (active),4.79% (active),-27.7% (active),-82.8% (active),20.5%,-25.9% (active),23.1%,-64.4% (active),-66.4% (active),-16.7% (active),12.2%,-1.73% (active),-24.9% (active),-46.4% (active),-11.2% (active),,,,-4.75% (active),-96.4% (active)
O=[N+]([O-])c1cccc2nsnc12,114%,111%,,118%,,108%,87.8%,101%,103%,105%,96.7%,104%,94.9%,105%,114%,112%,101%,98.4,97.3%,
CN(c1ccccc1)c1ncnc2c1ncn2C,108%,103%,,122%,109%,107%,87.9%,104%,102%,102%,92.8%,98.9%,102%,96.8%,112%,109%,97.5%,102,95.8%,98.5%
Cc1cc(N2CCC(N3CCCC3)CC2)nc(/N=C(\N)Nc2ccc(Cl)c(Cl)c2)n1,16.3%,-44.4% (active),,-69.7% (active),-96.2% (active),-84.7% (active),-78.5% (active),-85.9% (active),-12.7% (active),-44.6% (active),-60.3% (active),-71.8% (active),-94% (active),-82.9% (active),-75% (active),-58.1% (active),-4.09% (active),90.7,,-90.8% (active)
CCCC(=O)Nc1ccc2c(c1)CN1C(=O)c3ccccc3C1=N2,101%,102%,,109%,86.7%,89.6%,102%,113%,98.3%,,104%,98.6%,98.5%,100%,111%,103%,101%,110,98.6%,105%
CCNc1nc2c(cnn2C)c(=O)[nH]1,113%,98.2%,,94.6%,103%,104%,115%,99.3%,122%,96.2%,88.6%,97.8%,96.7%,107%,118%,110%,104%,109,99%,95%
C=CCc1cc(C(C)=O)cc(OC)c1O,105%,107%,,95.5%,119%,125%,99%,105%,119%,108%,89.2%,103%,,97.8%,110%,92.1%,96.8%,105,106%,100%
CNc1nc(NC)c2cn[nH]c2n1,113%,104%,,101%,98.4%,103%,,102%,101%,,91.1%,,97.8%,102%,115%,108%,114%,106,91.9%,98.3%
CCc1nc(N)nc(N)c1-c1ccc(Cl)cc1,55.4%,20.3%,,71.6%,37.5%,,72.4%,40.9%,34.1%,47.5%,77%,46.3%,,,94.1%,69.9%,49.2%,88.4,60.5%,31.2%
O=C1C=CC(=O)N1c1ccc(I)cc1Cl,110%,114%,,110%,,97.1%,-2.76% (active),95.1%,99.9%,100%,103%,99.5%,102%,104%,107%,107%,126%,98.4,75.7%,101%
CC(C)NC(=O)OCc1c(COC(=O)NC(C)C)c(-c2ccc(Cl)c(Cl)c2)n2c1SCC2,41.6%,34.1%,62.9%,6.56% (active),27.3%,32%,32.3%,50.3%,47.6%,62.1%,27.8%,43.3%,67.7%,-19.3% (active),92.8%,,,,61.3%,19.1%
O=[N+]([O-])c1ccc(O)c(S(=O)(=O)O)c1,110%,,127%,117%,102%,100%,99.3%,109%,98.1%,104%,98.6%,102%,121%,97.5%,116%,88.7%,114%,105,,98.2%
CC(=O)Nc1cccc(Cl)c1C,106%,,101%,106%,105%,107%,84.9%,108%,106%,97.1%,87.1%,88.9%,102%,,107%,99.5%,92.3%,107,,96.8%

Compound,growth (DU-145 prostate),growth (K-562 leukemia),growth (MALME-3M melanoma),growth (RXF 393 renal),growth (SF-295 CNS),growth (SF-539 CNS),growth (UACC-257 melanoma),growth (M14 melanoma),growth (HCT-15 colon),growth (HT29 colon),growth (SNB-75 CNS),growth (U251 CNS),growth (SK-MEL-5 melanoma),growth (UACC-62 melanoma),growth (SK-MEL-28 melanoma),growth (MDA-MB-231 breast),growth (SF-268 CNS),growth (SNB-19 CNS) [%],growth (PC-3 prostate),growth (LOX IMVI melanoma)
c1ccc(/C(=N\N=C(/c2ccccc2)c2cccs2)c2cccs2)cc1,105%,83.6%,,108%,95.8%,111%,106%,101%,92.4%,95.4%,89%,103%,101%,,108%,,97%,,99.8%,88.4%
COc1cc([C@@H]2c3cc4c(cc3[C@H](O)[C@H]3COC(=O)[C@H]23)OCO4)cc(OC)c1OC,-23.9% (active),,54.2%,41%,-14.1% (active),5.77% (active),53.2%,6.41% (active),10.4%,4.93% (active),30.6%,16.5%,-25% (active),40.5%,58.8%,10.1%,27.3%,34.7,23.3%,22%
C/C=C/CC(C)C(O)C1C(=O)NC(CC)C(=O)N(C)CC(=O)N(C)C(CC(C)C)C(=O)NC(C(C)C)C(=O)N(C)C(CC(C)C)C(=O)NC(C)C(=O)NC(C)C(=O)N(C)C(CC(C)C)C(=O)N(C)C(CC(C)C)C(=O)N(C)C(C(C)C)C(=O)N1C (centres undefined),39%,,,,-16.7% (active),-1.51% (active),1.79% (active),4.21% (active),,-37.2% (active),,29.7%,2.67% (active),2.53% (active),-36.4% (active),-6.48% (active),38.3%,41.7,11.7%,
CC(=O)C1CCCCC1,111%,,107%,99.1%,92.4%,111%,,106%,95%,104%,87.1%,,99.9%,103%,102%,102%,107%,100,96.8%,99.9%
Nc1ccc(CC(=O)O)c(N)c1,,104%,94.3%,102%,104%,102%,101%,100%,106%,107%,93.1%,101%,99.2%,93.3%,101%,103%,94%,97,101%,101%
CCOC(=O)/C(C#N)=C/c1cccc(C)c1,107%,,96%,,97.9%,95.1%,104%,97.4%,108%,99%,80.8%,,101%,92%,109%,110%,94.1%,94.8,,
S=C(Nc1ccccc1)N1CCCCC1,,110%,107%,109%,98.2%,96.7%,95.9%,97.3%,105%,102%,99.5%,96.2%,97%,90.5%,103%,98.5%,107%,111,96.4%,96.6%
Nc1ccc(NC(=O)c2cccc(N)c2)cc1,108%,,85.7%,,92.5%,96.3%,,104%,101%,105%,91.3%,96.2%,103%,96.5%,104%,97.1%,102%,94.8,82.9%,89.9%
O=[N+]([O-])c1ccc(N=Nc2ccccc2)cc1,,87.2%,101%,107%,91.3%,98.8%,108%,102%,100%,92.2%,88.5%,90.5%,99%,91.4%,99.3%,88.9%,89.6%,96.7,83.5%,92%
CCCCCCCCCCCCCCCCC1CC(=O)OC1=O (centres undefined),121%,,114%,116%,99.3%,104%,104%,,107%,109%,101%,96.4%,103%,102%,105%,98.3%,113%,105,98.9%,103%
O=C(CCNNC(=O)c1ccncc1)NCc1ccccc1,,,110%,93.8%,105%,95.4%,110%,103%,81.8%,105%,89.4%,85.4%,89%,88%,103%,60.9%,95.8%,98.1,87.4%,86.8%
CCCC(=O)c1cc(C)ccc1OC,119%,,135%,109%,125%,94.9%,112%,,100%,107%,94.9%,115%,,95.5%,105%,93.8%,96%,114,91.3%,109%
COc1cc(OC)c2ccc(=O)oc2c1,102%,,136%,123%,100%,106%,98.1%,115%,96.4%,,85.3%,98.8%,107%,95.5%,115%,93.4%,102%,99,100%,96.6%
COCCCC/C(=N\OCCN)c1ccc(C(F)(F)F)cc1,123%,,112%,97.4%,90.3%,109%,106%,109%,103%,96%,79.9%,97.4%,99.6%,97.5%,117%,74%,102%,100,79.8%,
C[C@@H](c1ccccc1)[C@@H](C(=O)O)c1ccccc1,114%,110%,,,98.6%,96.5%,98.8%,101%,95.4%,103%,88.4%,93.1%,98.2%,,108%,110%,106%,92.4,94.5%,98.4%
